# Source: PMC4336329 (PLoS ONE, 2015)
# Out of some 310,000 compounds screened, about 14,000 (4.5%) showed an effect of 50% or more. Effects have a minus sign here. What follows is part of a selection rich in strong results, with near analogues and random picks from the rest.
# Target: human ether-à-go-go-related gene (hERG) potassium channel (human, UniProt Q12809)
# Experiment: primary screen, population patch clamp on CHO cells stably expressing hERG; higher = less effect of the substance
# 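Further: peak tail current of the secondary pulse compared with the same well before compound.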
# Sequence of human ether-à-go-go-related gene (hERG) potassium channel (Q12809 whole entry, looked up): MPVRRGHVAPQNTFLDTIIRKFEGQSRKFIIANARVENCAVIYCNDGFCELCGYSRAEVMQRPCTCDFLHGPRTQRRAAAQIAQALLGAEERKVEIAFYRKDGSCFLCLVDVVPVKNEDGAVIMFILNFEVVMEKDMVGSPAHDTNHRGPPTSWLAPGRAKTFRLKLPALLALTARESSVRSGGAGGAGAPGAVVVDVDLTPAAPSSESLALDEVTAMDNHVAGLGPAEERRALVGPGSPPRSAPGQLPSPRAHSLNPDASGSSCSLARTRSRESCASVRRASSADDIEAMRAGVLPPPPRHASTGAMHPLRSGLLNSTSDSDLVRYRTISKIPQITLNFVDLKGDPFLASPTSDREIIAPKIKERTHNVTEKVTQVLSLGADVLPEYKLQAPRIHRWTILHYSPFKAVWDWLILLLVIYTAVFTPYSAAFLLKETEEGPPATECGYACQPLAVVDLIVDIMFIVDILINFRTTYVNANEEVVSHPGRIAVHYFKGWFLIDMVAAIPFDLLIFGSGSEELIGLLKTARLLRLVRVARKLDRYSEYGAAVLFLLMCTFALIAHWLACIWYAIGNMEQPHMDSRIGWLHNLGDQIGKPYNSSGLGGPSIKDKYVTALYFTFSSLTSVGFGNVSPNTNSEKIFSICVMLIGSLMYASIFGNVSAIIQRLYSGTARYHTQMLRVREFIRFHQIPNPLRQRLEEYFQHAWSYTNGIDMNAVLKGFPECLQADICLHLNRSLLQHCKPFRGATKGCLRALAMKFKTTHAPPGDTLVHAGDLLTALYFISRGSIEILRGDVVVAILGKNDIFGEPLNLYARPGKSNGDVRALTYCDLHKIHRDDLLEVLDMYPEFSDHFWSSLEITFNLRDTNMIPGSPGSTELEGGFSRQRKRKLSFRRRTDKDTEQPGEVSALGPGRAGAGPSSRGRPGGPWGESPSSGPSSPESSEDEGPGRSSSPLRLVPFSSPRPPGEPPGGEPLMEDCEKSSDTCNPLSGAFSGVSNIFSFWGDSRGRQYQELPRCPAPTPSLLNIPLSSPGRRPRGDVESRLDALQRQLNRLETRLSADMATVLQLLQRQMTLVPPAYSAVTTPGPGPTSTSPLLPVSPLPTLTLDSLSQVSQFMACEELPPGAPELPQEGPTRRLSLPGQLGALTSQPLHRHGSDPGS
row,SMILES,"hERG current change (%, negative = inhibition) at 10uM"
1,Cc1ccc(Cl)cc1NC(=O)c1ccccc1OCC(=O)N1CCOCC1,-63.6%
2,COc1ccc(C)cc1NC(=O)C1CCCN1S(=O)(=O)c1ccc2c(c1)CCC(=O)N2 (stereo not shown),-50.8%
3,CC1=C(C(N)=O)C(c2ccccc2[N+](=O)[O-])n2ncnc2N1 (stereo not shown),7.69%
4,CCOc1cc(-c2nccc3cc(OC)c(OC)cc23)cc(OCC)c1OCC,-46.8%
5,Cc1ccc(N(C(=O)CCC(=O)Nc2ccccn2)C(C(=O)NC(C)C)c2ccc(F)cc2)cc1 (stereo not shown),21.4%
6,Cc1ccccc1C(=O)NNc1ccc([N+](=O)[O-])cc1,-17.3%
7,CC1(C)NC(C)(C)c2nonc2/C1=N\O,-1.78%
8,CCCCOc1ccc(C(=O)OC2CC(C)N(C)CC2C)cc1 (stereo not shown),-25.4%
9,C/C(=N/OC(=O)c1c(-c2c(Cl)cccc2Cl)noc1C)c1cnccn1,-1.72%
10,O=C(NC1CCN(C(=O)Nc2cccc(Cl)c2)CC1)C1CCCCC1,13.1%
11,O=C(NC(=S)Nc1ncccn1)c1ccccc1Cl,11.8%
12,Cc1cc(O)c(C=Nc2ccc(N3CCOCC3)cc2)c(C)c1Cl,18.5%
13,CCOC(=O)c1cc2c(=O)n3ccccc3nc2n(Cc2ccccc2)c1=N,-74.6%
14,CC1CCCN(C(=O)c2ccc(OC3CCN(CCc4ccccc4)CC3)cc2)C1 (stereo not shown),-58.1%
15,O=C(c1ccc(CS(=O)Cc2ccc(Cl)cc2)o1)N1CCN(c2cccc(Cl)c2)CC1 (stereo not shown),-52.7%
16,CCOc1ccc(-c2cnc3n2CCC3)cc1.Cl,-18.3%
17,Cc1ccc(NC(=O)Cc2noc3ccccc23)c(C)c1,11.2%
18,Cc1ccc2nc(CCc3nc4ccc(C)cc4o3)oc2c1,4.09%
19,CC(=O)NS(=O)(=O)c1ccc(NC(=O)/C=C/c2cn(-c3ccccc3)nc2-c2ccccc2)cc1,34%
20,CCc1ccc(NC(=S)N(CCCN2CCOCC2)Cc2ccccn2)cc1,-56.3%
21,O=C(CN1CCN(C(=O)C2CCCO2)CC1)Nc1ccc(Cl)c(Cl)c1 (stereo not shown),-22.5%
22,Cc1ccc(NCc2nnc(SCC(N)=O)n2CC2CCCO2)c(C)c1 (stereo not shown),8.71%
23,COc1ccccc1CNC(=O)CN1C(=O)c2ccccc2S1(=O)=O,12.7%
24,CCCCOc1ccc(S(=O)(=O)n2c(C)nc3ccccc32)cc1,0.0246%
25,Cc1cc(C)n2cc(-c3ccc(Cl)cc3)c(C(=O)O)c2n1,-50.9%
26,O=C(NCCCN1CCN(c2ccccc2)CC1)Nc1ccccc1C(F)(F)F,-49.3%
27,O=C1CCC(C(=O)N(Cc2ccco2)C2(C(=O)NC3CCCC3)CCCCC2)N1 (stereo not shown),13.4%
28,O=S(=O)(Nc1cc(F)ccc1F)c1cccc2nonc12,-83.6%

row,SMILES,"hERG current change (%, negative = inhibition) at 10uM"
1,COc1cccc(CNC(=O)COC(=O)c2cc([N+](=O)[O-])ccc2N2CCCC2)c1,-56.9%
2,CCc1nnc(NC(=O)CN2C(=O)NC3(CC(C)CC(C)(C)C3)C2=O)s1 (stereo not shown),7.29%
3,Cc1ccccc1C(=O)Nc1ccnn1C1CCN(CC2CC=CCC2)CC1 (stereo not shown),-72.6%
4,CC(C)N(Cc1nnc(-c2ccccc2Br)o1)C(=O)c1cc(Cl)nc2ccccc12,-24.9%
5,COc1cc(NC(=S)NC2CC2)c(OC)cc1Cl,-1.86%
6,O=C1CC(c2ccccc2)CC(O)=C1C=NCCN1CCNCC1 (stereo not shown),9.28%
7,COn1c(-c2ccc(Cl)cc2Cl)nc2ncccc21,-1.12%
8,CCc1ccc(N2CCN(C(=O)c3ccc4c(c3)OCO4)CC2)cc1,-50.3%
9,COc1ccc(OC)c(NC(=O)CCN2CCN(c3ccccc3F)CC2)c1,-22.1%
10,Cc1ccc(Cn2cc(/C=C/C(=O)O)c(-c3ccccc3)n2)cc1,6.77%
11,N=c1c(C(=O)NCc2ccco2)cc2c(=O)n3ccccc3nc2n1CC1CCCO1 (stereo not shown),-76%
12,CCN(/C(N)=N/c1nc(C)cc(C)n1)c1ccccc1,-6.01%
13,CSc1nc(O)c(C(c2ccc(OC(C)C)cc2)c2c(O)nc(SC)[nH]c2=O)c(=O)[nH]1,16.9%
14,CCOc1ccccc1N1CC(C(=O)Nc2c(C)n(C)n(-c3ccccc3)c2=O)CC1=O (stereo not shown),20.7%
15,Cc1cc(C)cc(NC(=O)C2CCN(c3nc(C)cc(C)n3)CC2)c1,-3.58%
16,CCOC(=O)C1CCCN(Cc2ccccc2Cl)C1 (stereo not shown),-3.88%
17,COc1ccc(CCNC(=O)Cc2nn(C)c(=O)c3ccccc23)cc1OC,0.902%
18,O=C(CN1C(=O)C2(OCCO2)c2ccccc21)c1ccc(F)cc1,2.09%
19,COC(=O)N(NC(=O)C(O)(c1ccccc1)c1ccccc1)c1ccccc1,9.59%
20,O=C(Nc1ccc2c(c1)OCO2)c1cccc(S(=O)(=O)N2CCCC2)c1,-15.9%
21,O=C(COC(=O)CNC(=O)c1ccccc1F)NC12CC3CC(CC(C3)C1)C2,0.652%
22,CC(C)n1c(O)c(N=NC(=O)CNC(=O)Cc2ccc(Cl)cc2)c2ccccc21,-39.1%
23,Cc1cccc(NC(=O)c2cc(S(=O)(=O)NCc3ccco3)ccc2F)c1C,4.11%
24,Cc1ccc(-c2cc[n+](Cc3ccccc3)cc2)cc1.[Cl-],-5.47%
25,COCCC(=O)N1CCC(Oc2ccc(C(=O)N3CCC(N(C)C)C3)cc2)CC1 (stereo not shown),20.7%
26,Cc1ccc(C(=O)c2coc3ccc(OCC(=O)O)cc23)cc1,2.16%
27,COc1cccc(-c2cccc(NC(=O)C3CCN(C4CCC4)CC3)c2)c1,-51.7%
